# Assay results as given in the supplement of paper PMC11001985.
# Compound: C#CCNC(=O)CCSSCCC(=O)NCCc1ccc(C=O)c(C=O)c1
# Assay: lysine labeling ratio R10:1 (500 µM / 50 µM probe), SILAC-ABPP in living cells; higher = lower intrinsic lysine reactivity toward the probe, active = 2 or less
# Conditions: HeLa; probe concentrations 500 vs 50 µM
# In short: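 R, given per lysine, is the filtered median high-probe/low-probe MS1 peptide ratio, with the median then taken across forward and reverse replicates. Cells were living SILAC light and heavy HeLa cells in PBS at room temperature, labelled with 50 µM or 500 µM of an alkyne-tagged, disulfide-linked lysine probe. The ceiling applied is 20.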
# Chain of UniProt P11717 (P11717 whole entry): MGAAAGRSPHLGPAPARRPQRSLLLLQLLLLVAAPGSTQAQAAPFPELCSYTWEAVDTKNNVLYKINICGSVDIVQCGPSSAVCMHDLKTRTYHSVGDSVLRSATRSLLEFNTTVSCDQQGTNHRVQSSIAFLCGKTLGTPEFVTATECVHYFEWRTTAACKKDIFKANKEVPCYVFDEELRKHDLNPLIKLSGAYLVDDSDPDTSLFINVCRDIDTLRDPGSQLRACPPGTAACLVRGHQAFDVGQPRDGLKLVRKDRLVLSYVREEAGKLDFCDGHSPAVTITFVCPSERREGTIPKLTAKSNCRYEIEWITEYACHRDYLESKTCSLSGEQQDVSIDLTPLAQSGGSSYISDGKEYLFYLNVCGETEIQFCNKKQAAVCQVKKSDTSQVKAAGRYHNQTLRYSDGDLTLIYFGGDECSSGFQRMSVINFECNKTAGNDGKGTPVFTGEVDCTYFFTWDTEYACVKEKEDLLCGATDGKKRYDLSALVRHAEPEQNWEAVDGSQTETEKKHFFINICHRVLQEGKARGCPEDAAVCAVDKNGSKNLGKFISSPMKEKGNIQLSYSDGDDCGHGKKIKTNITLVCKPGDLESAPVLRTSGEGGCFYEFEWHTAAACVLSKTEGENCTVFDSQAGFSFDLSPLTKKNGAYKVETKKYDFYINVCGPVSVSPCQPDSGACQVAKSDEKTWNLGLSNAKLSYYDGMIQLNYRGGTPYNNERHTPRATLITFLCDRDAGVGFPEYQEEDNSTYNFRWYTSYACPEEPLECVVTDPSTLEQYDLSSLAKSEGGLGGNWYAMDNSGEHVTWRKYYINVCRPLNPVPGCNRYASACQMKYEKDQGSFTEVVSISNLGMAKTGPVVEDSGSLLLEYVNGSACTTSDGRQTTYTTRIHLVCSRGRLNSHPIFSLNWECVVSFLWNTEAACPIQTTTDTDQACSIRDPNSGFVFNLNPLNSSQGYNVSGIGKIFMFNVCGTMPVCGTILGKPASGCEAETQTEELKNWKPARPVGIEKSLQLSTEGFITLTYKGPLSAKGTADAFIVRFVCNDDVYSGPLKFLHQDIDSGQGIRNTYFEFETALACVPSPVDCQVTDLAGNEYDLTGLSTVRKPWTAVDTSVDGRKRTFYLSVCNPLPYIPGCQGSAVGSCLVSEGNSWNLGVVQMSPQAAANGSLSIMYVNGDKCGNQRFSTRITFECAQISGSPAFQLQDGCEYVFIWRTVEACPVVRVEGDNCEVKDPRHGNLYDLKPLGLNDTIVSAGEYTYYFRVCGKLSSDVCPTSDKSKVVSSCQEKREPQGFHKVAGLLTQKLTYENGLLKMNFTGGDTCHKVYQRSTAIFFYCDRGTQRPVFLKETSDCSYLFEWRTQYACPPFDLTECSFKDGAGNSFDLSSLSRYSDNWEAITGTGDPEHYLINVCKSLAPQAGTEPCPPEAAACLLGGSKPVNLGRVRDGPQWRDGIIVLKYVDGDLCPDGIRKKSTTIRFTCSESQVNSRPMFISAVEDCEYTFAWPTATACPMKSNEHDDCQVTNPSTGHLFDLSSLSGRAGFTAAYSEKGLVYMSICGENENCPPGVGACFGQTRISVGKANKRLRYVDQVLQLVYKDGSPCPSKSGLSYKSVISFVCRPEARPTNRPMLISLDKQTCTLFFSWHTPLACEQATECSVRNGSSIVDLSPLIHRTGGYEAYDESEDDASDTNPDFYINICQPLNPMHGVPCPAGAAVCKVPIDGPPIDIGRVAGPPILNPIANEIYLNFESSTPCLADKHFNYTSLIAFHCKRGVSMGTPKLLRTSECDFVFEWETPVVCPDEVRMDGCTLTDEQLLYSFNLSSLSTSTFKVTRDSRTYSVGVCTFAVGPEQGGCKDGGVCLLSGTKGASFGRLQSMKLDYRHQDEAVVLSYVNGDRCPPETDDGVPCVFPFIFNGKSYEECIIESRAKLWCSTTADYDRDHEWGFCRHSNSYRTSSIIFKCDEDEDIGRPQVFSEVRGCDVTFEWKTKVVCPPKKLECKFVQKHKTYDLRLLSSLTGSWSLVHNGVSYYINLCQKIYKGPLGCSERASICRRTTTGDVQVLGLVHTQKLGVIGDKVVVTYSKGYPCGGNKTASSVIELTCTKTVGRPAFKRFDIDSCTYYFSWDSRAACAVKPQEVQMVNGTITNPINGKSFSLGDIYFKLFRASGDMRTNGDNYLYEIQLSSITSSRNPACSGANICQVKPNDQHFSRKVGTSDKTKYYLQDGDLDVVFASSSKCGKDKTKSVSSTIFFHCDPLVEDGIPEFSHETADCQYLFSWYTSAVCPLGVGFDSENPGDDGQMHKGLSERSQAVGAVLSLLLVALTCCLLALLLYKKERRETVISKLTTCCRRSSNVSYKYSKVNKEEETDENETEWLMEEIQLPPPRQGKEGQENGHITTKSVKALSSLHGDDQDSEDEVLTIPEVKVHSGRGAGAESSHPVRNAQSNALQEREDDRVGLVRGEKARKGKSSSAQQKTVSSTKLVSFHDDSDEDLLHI
# Chain of UniProt Q14974 (Q14974 whole entry): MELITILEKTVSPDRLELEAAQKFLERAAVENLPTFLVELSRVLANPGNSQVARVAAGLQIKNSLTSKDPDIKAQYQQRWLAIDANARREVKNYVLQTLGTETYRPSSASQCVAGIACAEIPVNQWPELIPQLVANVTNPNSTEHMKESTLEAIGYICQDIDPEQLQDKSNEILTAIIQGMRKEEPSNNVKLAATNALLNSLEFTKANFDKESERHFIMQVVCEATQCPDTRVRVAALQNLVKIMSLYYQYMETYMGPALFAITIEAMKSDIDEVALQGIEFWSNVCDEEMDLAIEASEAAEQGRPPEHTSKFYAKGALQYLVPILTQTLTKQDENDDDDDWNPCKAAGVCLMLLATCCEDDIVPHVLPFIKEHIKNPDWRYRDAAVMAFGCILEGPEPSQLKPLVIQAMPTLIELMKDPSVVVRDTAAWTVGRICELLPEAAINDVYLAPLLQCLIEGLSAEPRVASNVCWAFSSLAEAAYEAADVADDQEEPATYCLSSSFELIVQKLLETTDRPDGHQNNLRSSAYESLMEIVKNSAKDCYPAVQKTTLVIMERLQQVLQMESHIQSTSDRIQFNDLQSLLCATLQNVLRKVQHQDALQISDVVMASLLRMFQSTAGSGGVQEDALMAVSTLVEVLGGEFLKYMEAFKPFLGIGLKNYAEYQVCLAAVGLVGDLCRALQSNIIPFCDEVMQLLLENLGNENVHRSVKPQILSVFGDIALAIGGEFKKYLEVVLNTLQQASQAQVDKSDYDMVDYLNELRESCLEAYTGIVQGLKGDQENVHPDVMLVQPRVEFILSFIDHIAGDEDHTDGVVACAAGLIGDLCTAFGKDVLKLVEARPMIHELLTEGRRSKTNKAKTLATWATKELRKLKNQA
# Chain of UniProt O60437 (O60437 whole entry): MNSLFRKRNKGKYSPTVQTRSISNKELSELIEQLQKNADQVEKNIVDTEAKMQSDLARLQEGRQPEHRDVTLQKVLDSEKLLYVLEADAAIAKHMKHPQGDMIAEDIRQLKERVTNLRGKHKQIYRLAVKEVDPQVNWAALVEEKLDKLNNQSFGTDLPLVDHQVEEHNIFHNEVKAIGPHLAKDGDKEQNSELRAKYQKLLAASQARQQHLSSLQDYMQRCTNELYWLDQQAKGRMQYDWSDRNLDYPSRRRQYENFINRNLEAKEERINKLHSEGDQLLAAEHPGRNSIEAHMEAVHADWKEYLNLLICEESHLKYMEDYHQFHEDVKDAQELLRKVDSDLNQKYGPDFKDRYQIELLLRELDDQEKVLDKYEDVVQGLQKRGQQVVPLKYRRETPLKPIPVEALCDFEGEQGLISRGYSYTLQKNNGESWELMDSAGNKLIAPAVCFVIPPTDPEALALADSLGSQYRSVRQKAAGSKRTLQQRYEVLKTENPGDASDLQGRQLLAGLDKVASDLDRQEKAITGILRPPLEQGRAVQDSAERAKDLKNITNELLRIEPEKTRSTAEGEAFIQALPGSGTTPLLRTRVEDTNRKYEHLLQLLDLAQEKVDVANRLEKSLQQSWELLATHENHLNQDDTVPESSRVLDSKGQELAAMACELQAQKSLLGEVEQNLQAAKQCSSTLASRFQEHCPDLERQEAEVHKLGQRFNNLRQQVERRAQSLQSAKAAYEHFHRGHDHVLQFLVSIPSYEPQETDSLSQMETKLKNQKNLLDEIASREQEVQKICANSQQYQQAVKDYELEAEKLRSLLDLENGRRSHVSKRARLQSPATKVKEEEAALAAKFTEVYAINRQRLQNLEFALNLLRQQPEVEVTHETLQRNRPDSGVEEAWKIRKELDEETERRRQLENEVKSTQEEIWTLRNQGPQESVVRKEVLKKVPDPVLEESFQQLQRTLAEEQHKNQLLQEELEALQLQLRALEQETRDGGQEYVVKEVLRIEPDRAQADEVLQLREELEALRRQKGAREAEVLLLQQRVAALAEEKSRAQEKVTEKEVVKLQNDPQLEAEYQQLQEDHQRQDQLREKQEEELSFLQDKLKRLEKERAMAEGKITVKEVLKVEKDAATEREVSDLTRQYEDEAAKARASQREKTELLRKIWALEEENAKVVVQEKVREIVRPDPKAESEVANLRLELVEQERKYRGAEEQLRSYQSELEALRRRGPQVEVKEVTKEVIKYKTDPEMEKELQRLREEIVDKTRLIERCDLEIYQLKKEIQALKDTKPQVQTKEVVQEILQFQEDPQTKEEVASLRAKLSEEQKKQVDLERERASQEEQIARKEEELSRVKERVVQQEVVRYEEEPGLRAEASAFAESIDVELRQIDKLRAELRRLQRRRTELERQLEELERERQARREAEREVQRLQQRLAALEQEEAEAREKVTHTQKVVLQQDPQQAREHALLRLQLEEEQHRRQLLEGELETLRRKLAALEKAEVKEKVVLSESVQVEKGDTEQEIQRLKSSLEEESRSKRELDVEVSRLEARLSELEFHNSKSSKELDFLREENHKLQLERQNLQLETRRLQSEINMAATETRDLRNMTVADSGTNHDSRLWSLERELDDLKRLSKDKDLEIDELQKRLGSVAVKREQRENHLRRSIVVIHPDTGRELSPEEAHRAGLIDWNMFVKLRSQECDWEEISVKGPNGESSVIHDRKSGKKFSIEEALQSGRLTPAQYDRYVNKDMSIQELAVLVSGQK
row,Target,lysine labeling ratio R10:1
1,ENG (lysine site: K556) (UniProt P17813),2.03 (inactive)
2,FN1 (lysine site: K269) (UniProt P02751),9.87 (inactive)
3,PCNA (lysine site: K254) (UniProt P12004),1.56 (active)
4,CD47 (lysine site: K130) (UniProt Q08722),3.14 (inactive)
5,CACNA2D1 (lysine site: K88) (UniProt P54289),1.78 (active)
6,THBS1 (lysine site: K919) (UniProt P07996),1.72 (active)
7,EIF2S1 (lysine site: K190) (UniProt P05198),2.9 (inactive)
8,MAP4 (lysine site: K933) (UniProt P27816),1.9 (active)
9,TNFRSF1A (lysine site: K107) (UniProt P19438),1.07 (active)
10,KRT18 (lysine site: K119) (UniProt P05783),6.22 (inactive)
11,UniProt P62701 (lysine site: K233),4.48 (inactive)
12,PDIA6 (lysine site: K245) (UniProt Q15084),1.95 (active)
13,TMEM109 (lysine site: K46) (UniProt Q9BVC6),3.23 (inactive)
14,HSD17B12 (lysine site: K261) (UniProt Q53GQ0),1.88 (active)
15,ARL6IP5 (lysine site: K158) (UniProt O75915),2.7 (inactive)
16,EGFR (lysine site: K538) (UniProt P00533),5.46 (inactive)
17,CALD1 (lysine site: K577) (UniProt Q05682),1.1 (active)
18,SLC3A2 (lysine site: K615) (UniProt P08195),3.54 (inactive)
19,PNN (lysine site: K262) (UniProt Q9H307),1.08 (active)
20,UniProt Q15286 (lysine site: K121),0.72 (active)

row,Target,lysine labeling ratio R10:1
1,CTTN (lysine site: K272) (UniProt Q14247),1.57 (active)
2,IGF1R (lysine site: K892) (UniProt P08069),3.9 (inactive)
3,HNRNPM (lysine site: K716) (UniProt P52272),1.35 (active)
4,UniProt Q9Y653 (lysine site: K49),1.54 (active)
5,MYH10 (lysine site: K1782) (UniProt P35580),1.76 (active)
6,TIMM8B (lysine site: K80) (UniProt Q9Y5J9),1.18 (active)
7,STOML2 (lysine site: K145) (UniProt Q9UJZ1),3.01 (inactive)
8,PPL (lysine site: K1339) (UniProt O60437),1.34 (active)
9,SERPINH1 (lysine site: K39) (UniProt P50454),5.74 (inactive)
10,CCT2 (lysine site: K230) (UniProt P78371),3.3 (inactive)
11,CD70 (lysine site: K93) (UniProt P32970),3.66 (inactive)
12,MSN (lysine site: K501) (UniProt P26038),5.08 (inactive)
13,IGF2R (lysine site: K303) (UniProt P11717),2.37 (inactive)
14,UniProt P26639 (lysine site: K549),0.996 (active)
15,NUMA1 (lysine site: K1475) (UniProt Q14980),5.25 (inactive)
16,KPNB1 (lysine site: K211) (UniProt Q14974),2.19 (inactive)
17,MYH9 (lysine site: K1638) (UniProt P35579),3.09 (inactive)
18,LMO7 (lysine site: K1405) (UniProt Q8WWI1),1.4 (active)
19,IGF2R (lysine site: K1285) (UniProt P11717),0.936 (active)
20,SUB1 (lysine site: K80) (UniProt P53999),1.69 (active)
